Results taken from PubChem BioAssay (NCATS).
Inconclusive results are not listed. A call without a number means that no potency is given here. Activity calls are given as the source filed them. The call rests on the fitted dose curve; in most records, active means well fitted cell-killing curve with a large enough effect; inconclusive means small, poorly fitted or top-dose-only effect, or effect the other way; inactive means no such curve, though single readings can be large or run the other way.

Experiment: Quantitative High-Throughput drug screen in 47 multiple myeloma cell lines against the NCATS MIPE library collection: XG1_PLB cell viability assay (AID 1919866); further: nearly all actives have a fitted effect of over 35% in size
Conditions: CellTiter-Glo ATP, 48 h; series mostly up to 45.8 µM
Text: PI: Beverly A. Mock Ph.D.
Laboratory of Cancer Biology and Genetics,
Center for Cancer Research, National Cancer Institute,
National Institute of Health, Bethesda, Maryland
Drug resistance and disease progression are common in multiple myeloma (MM) patients, underscoring the need for new therapeutic combinations. […] We hypothesized that effective combinations would reduce MYC expression and enhance p16 activity. […] These preclinical data identify potentially useful drug combinations for evaluation in drug-resistant MM and reveal potential mechanisms of combined drug sensitivity.
Described herein is the primary MIPE qHTS used to cherrypick compounds. Validated compounds were then further tested for potential synergistic activiy.
[1] Peat TJ, Gaikwad SM, Dubois W, Gyabaah-Kessie N, Zhang S, Gorjifard S, Phyo Z, Andres M, Hughitt VK, Simpson RM, Miller MA, Girvin AT, Taylor A, Williams D, D'Antonio N, Zhang Y, Rajagopalan A, Flietner E, Wilson K, Zhang X, Shinn P, Klumpp-Thomas C, McKnight C, Itkin Z, Chen L, Kazandijian D, Zhang J, Michalowski AM, Simmons JK, Keats J, Thomas CJ, Mock BA. Drug combinations identified by high-throughput screening promote cell cycle transition and upregulate Smad pathways in myeloma. Cancer Lett. 2023 Aug 1;568:216284. doi: 10.1016/j.canlet.2023.216284. Epub 2023 Jun 24. PMID: 37356470; PMCID: PMC10408729.
SEQUENCE No. (e.g., 1, 2, 3, etc.); […] (e.g., Cells, Incubation, Reagent, etc.); VALUE and DESCRIPTION.
1; Cells; 5 uL; white, solid bottom 1536-well Greiner assay plate.
2; Compounds; 23 nL; Kalypsis pin tool (Wako USA) equipped with a 1536-well pin head to transfer to the assay plates.
3; Incubation; 48 hours; 37C incubation.
4; Reagent;5uL; CellTiter Glo (Promega).
5; Detector; 425V; Luminescence; Viewlux PerkinElmer.
NOTES (numbers refer to Sequence numbers above)
1. The cell-based screening methods employed in this study were like those previously published. Briefly, the corresponding myeloma cell lines were screened in 1,536-well plates with 500 cells, 5-uL per well for inhibition of cell viability (assessed by measuring ATP levels with CellTiterGlo).
2. NCATS MIPE 4.0 library of approved and investigational drugs were added using the Kalypsis pin tool. Wells treated with DMSO only for 100% viability and media only for 0% viability were used as controls.
3. The assay plates were covered and incubated for 48 hours in a 37C, 5% CO2 incubator with controlled humidity.
4. After 48 hours, CellTilter-GloTM luminescent substrate mix (Promega) reagent was added to the assay plate and plates we incubated for 5 min at room temperature.
5. Signal was measured as median relative luminescence units on a ViewLux (PerkinElmer) multiplate reader.
[1] Heske CM, Davis MI, Baumgart JT, Wilson K, Gormally MV, Chen L, Zhang X, Ceribelli M, Duveau DY, Guha R, Ferrer M, Arnaldez FI, Ji J, Tran HL, Zhang Y, Mendoza A, Helman LJ, Thomas CJ. Matrix Screen Identifies Synergistic Combination of PARP Inhibitors and Nicotinamide Phosphoribosyltransferase (NAMPT) Inhibitors in Ewing Sarcoma. Clin Cancer Res. 2017 Dec 1;23(23):7301-7311. doi: 10.1158/1078-0432.CCR-17-1121. Epub 2017 Sep 12. PMID: 28899971; PMCID: PMC6636827.
Potency means the concentration at half of the fitted maximal effect.

Row | SMILES | Potency
1 | CN1C(=O)COc2c(C(=O)NC3CN4CCC3CC4)cc(Cl)cc21 (stereo not given) | inactive
2 | CCC1(c2ccc(N)cc2)CCC(=O)NC1=O (stereo not given) | inactive
3 | C[C@](O)(CS(=O)(=O)c1ccc(F)cc1)C(=O)Nc1ccc(C#N)c(C(F)(F)F)c1 | 0.418 µM (active)
4 | CC(C)C[C@H](CN)CC(=O)O | inactive
5 | C[C@]12CC[C@@H]3c4ccc(OC(=O)N(CCCl)CCCl)cc4CC[C@H]3[C@@H]1CC[C@@H]2OP(=O)(O)O | inactive
6 | O=P1(N(CCCl)CCCl)NCCCO1 (stereo not given) | 14.8 µM (active)
7 | CC(C)c1cccc(C(C)C)c1O | inactive
8 | O=C(O)CCCc1ccc(N(CCCl)CCCl)cc1 | 16.6 µM (active)
9 | C[C@]12CC[C@H]3[C@@H](CC[C@@]45O[C@H]4C(O)=C(C#N)C[C@]35C)[C@H]1CC[C@H]2O | inactive
10 | CN1C(=O)CCS(=O)(=O)C1c1ccc(Cl)cc1 (stereo not given) | 16.6 µM (active)
